Compound activity (PubChem)
Most compounds without a hit are left out; they make up all but 19% or so of the library.
TDP1 inh = blocks human tyrosyl-DNA phosphodiesterase 1 | Q9NUW8 | Potency, µM (top dose mostly 130 µM), without a hit: top-dose activity change, negative = inhibition, hits mostly inhibitors | AID 485290 | hit rate 0.28% among 350,000 | recombinant TDP1, AlphaScreen DNA substrate cleavage; also: potency is read from the fitted curve at half-maximal effect; % is scaled to controls: 0 for no effect and ±100 for the full control effect; nearly all actives have a fitted effect of over 40% in size
Target sequence (Q9NUW8 whole entry, looked up): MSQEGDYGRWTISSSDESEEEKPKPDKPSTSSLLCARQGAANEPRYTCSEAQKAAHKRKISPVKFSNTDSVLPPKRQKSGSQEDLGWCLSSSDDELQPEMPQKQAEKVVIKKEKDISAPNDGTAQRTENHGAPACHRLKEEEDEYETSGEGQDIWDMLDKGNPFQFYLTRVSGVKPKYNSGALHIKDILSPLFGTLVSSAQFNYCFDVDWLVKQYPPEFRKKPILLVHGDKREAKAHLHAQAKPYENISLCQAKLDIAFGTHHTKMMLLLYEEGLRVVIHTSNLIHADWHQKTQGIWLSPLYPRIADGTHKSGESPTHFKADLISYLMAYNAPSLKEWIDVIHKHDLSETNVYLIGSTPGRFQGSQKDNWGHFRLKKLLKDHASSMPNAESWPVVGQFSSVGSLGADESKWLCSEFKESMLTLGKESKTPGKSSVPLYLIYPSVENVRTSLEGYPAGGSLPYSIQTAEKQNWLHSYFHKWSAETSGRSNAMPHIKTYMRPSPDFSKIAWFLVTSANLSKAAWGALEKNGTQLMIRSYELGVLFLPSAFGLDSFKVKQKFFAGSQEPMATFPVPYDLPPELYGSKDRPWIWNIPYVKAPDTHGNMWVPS
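Here, a 5' biotin and 3' phosphotyrosine-FITC DNA oligonucleotide reports Tdp1 activity: intact substrate bridges AlphaScreen beads, while cleavage leaves a 3' phosphate and drops signal. All incubations at room temperature.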
DT40 TDP1 no CPT = qHTS for Inhibitors of human tyrosyl-DNA phosphodiesterase 1 (TDP1): qHTS in cells in absence of CPT | DT40 Tdp1-/- hTDP1 cells, no CPT, ATP luminescence, 48 h | Potency, µM (highest dose often 46.2 µM), without a hit: at the highest dose activity change, negative = growth inhibition, most hits filed as inhibitors | hit rate 15% among 420,000 | AID 686978, 2013; also: potency is read from the fitted curve at half-maximal effect; % is scaled to controls: 0 for no effect and ±100 for the full control effect; nearly all actives have a fitted effect of over 55% in size
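Compound effects on proliferation are scored in DT40 Tdp1-/-;hTDP1 cells in the absence of CPT. ATP levels (CellTiter-Glo luminescence) are recorded after a ≥48 hr, 37 °C incubation.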
IL-1B inflam inh = inhibitors of inflammasome signaling (IL-1 beta secretion); THP-1 LPS/ATP IL-1B secretion, AlphaLISA, 16 h; active compounds read low; activity change, % at 57.5 µM; hit rate 4.7% among 360,000; in the data active = activity change below about -50%; inconclusive = mostly about -30% to -49%; also: % is scaled to controls: 0 for no effect and ±100 for the full control effect
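Secreted IL-1B measured by AlphaLISA bead assay after 16 h compound exposure of THP-1 cells; compounds (final up to 57.5 uM) added 1 h before LPS (250 ng/mL) and ATP (1.25 mM) stimulation; lower signal means less secretion.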
HepG2 viability = HepG2 cytotoxicity, counter-screen for TGF-b inhibitors; HepG2 CAGA-GFP viability, ATP luminescence, 18 h; Potency, µM (top dose mostly 46.1 µM), for the others: at the highest dose activity change, negative = cytotoxicity, most hits filed as cytotoxic; hit rate 0.76% among 410,000; also: potency is read from the fitted curve at half-maximal effect
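HepG2 CAGA-GFP cells (1000/well, DMEM with 1% FBS) received compound, then TGF-beta at 500 pg/mL final, and were incubated 18 hours at 37 degrees C. Viability was read by CellTiter-Glo luminescence. Media-only wells were set as complete cell-killing and DMSO as no toxicity.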
TDP1 cell CPT = growth inhibition of DT40 Tdp1-/-;hTDP1 cells with camptothecin (screen for TDP1 inhibitors) | hit rate 12% among 420,000 | Potency, µM (titrated, usually from 46.2 µM), for inactives: at the top dose activity change, negative = growth inhibition, usual class: inhibitors | AID 686979 | chicken DT40 Tdp1-/-;hTDP1 cells + 20 nM CPT, ATP luminescence, 48 h; also: potency is read from the fitted curve at half-maximal effect; % is scaled to controls: 0 for no effect and ±100 for the full control effect; nearly all actives have a fitted effect of over 55% in size
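Cell growth measured by CellTiter-Glo luminescence after a minimum 48 h, 37 C compound exposure with 20 nM CPT in Tdp1-knockout DT40 cells stably expressing hTDP1, seeded 400/well; qHTS titration format.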
TGFb SMAD3 inh = TGF-b pathway inhibition. hit rate 1.2% among 410,000. HepG2 CAGA-GFP TGF-b/SMAD3 reporter, GFP fluorescence, 18 h; TGF-beta stimulated, 500 pg/mL final. AID 588855. Potency, µM (top dose mostly 46.1 µM), without a hit: top-dose activity, negative = inhibition, hits mostly inhibitors; also: potency is read from the fitted curve at half-maximal effect; % is scaled to controls: 0 for no effect and ±100 for the full control effect; nearly all actives have a fitted effect of over 65% in size
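Smad-responsive CAGA-GFP expression was quantified in HEPG2 cells exposed to compounds and 500 pg/mL final TGF-beta for 18 h at 37 degrees C; unstimulated wells defined full inhibition.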
An asterisk follows results filed as active; ? = inconclusive; nt = no result given; [ ] = another dose, or the depositor's remark. Unless noted, calls follow the shape of the dose curve; as a rule, active = well fitted curve in the direction sought with a large enough effect; inconclusive = small, poorly fitted or top-dose-only effect, or another doubt; inactive = no such curve, though single readings can be large; an effect the other way counts as inactive or inconclusive.

SMILES	TDP1 inh	DT40 TDP1 no CPT	IL-1B inflam inh	HepG2 viability	TDP1 cell CPT	TGFb SMAD3 inh
CCS(=O)(=O)c1ccccc1C(=O)N(Cc1cccnc1)c1nc2cc(C)c(C)cc2s1	8%	23µM*	nt	-36%	?	?
Cc1ccc(NC(=O)c2cc([N+](=O)[O-])ccc2N2CCOCC2)cc1S(=O)(=O)N1CCOCC1	4%	-27%	-14	6%	-24%	?
CSc1ccccc1C(=O)N1CCc2ccc(NC(=O)c3ccccn3)cc2C1	nt	12µM*	17	10µM*	13µM*	-10%
COc1cc(C2C(C#N)=C(N)Oc3c2ccc2ccccc32)ccc1OCC(=O)Nc1ccccc1C (centres undefined)	2%	26µM*	-2	-2%	21µM*	-8%
CC12CCC(C(=NO)C1=NO)C2(C)C (centres undefined)	nt	-13%	1	-1%	2%	18%
COc1ccc(/C=C2\CCc3ccccc3C2=O)cc1CN1CCOCC1	nt	?	-10	4%	?	?
CCN(CC(=O)NCc1cccs1)C(=O)c1ccc(-c2cccc(C(F)(F)F)c2)o1	-3%	?	-80*	-3%	?	-3%
c1cnc2ccc(-n3ccnc3)cc2c1	nt	?	-11	-29%	?	-8%
CCn1c2ccccc2c2cc(Nc3cc(C)nc4ncnn34)ccc21	5%	0.58µM*	115	-31%	0.92µM*	?
CCOC(=O)N1CCN(S(=O)(=O)c2ccc(C(=O)N(CCCN(C)C)c3nc4ccc(Cl)cc4s3)cc2)CC1	6%	18µM*	-96*	11µM*	?	?
O=c1[nH]c(C2CCN(S(=O)(=O)c3ccccc3)CC2)nc2c1nnn2Cc1ccccc1	nt	?	-7	-16%	21µM*	8%
COc1ccc(S(=O)(=O)NCC(c2cccnc2)N2CCN(c3ccccc3)CC2)cc1C (centres undefined)	4%	?	-5	-13%	?	?
CC(/C=N/NC(=O)c1ccncc1)=C\c1ccccc1	6%	-6%	-5	-7%	1%	-7%
COc1ccc(C2C(=O)N(C3CCCCC3)CC(=O)N2CCc2ccc(C)cc2)cc1OC (centres undefined)	3%	?	nt	-19%	?	-1%
Cc1cccc(C(=O)OCC(=O)N(C)CC(=O)Nc2ccc(Cl)c(C(F)(F)F)c2)c1	-4%[56.1 µM]	?	0	4%	15µM*	2%
CCOC(=O)c1cc2c(C)[nH]c(C)c2cc(C(=O)OCC)c1=O	4%	7.3µM*	-16	1%	?	0%
CN(CC(=O)Nc1ccc(Cl)c(C(F)(F)F)c1)C(=O)c1cccnc1Sc1ccccc1	0%	?	32	-33%	?	?
O=C(NCc1ccccn1)Nc1ccc(F)cc1F	nt	-1%	-11	5%	-12%	2%
CSc1ncccc1C(=O)N(C)CC(=O)Nc1ccc(Cl)c(C(F)(F)F)c1	3%	?	-2	-13%	?	-21%
CN1C(C(=O)Nc2cccc(O)c2)=CC(c2ccco2)=NS1(=O)=O	9%	-12%	-5	7%	-27%	1%
CC(C)C(=O)NC(=S)Nc1ccc(S(=O)(=O)N2CCCC2)cc1	3%	16µM*	-1	-30%	?	-29%
O=C(NCCCN1CCC(Cc2ccccc2)CC1)C1CC(=O)N(C2CCCCCC2)C1 (centres undefined)	-4%	26µM*	0	-31%	?	?
CC1CCCN(C2=C(NS(=O)(=O)c3ccc(Cl)cc3)C(=O)c3ccccc3C2=O)C1 (centres undefined)	-3%	?	-8	-15%	?	?
O=C(CN1C(=O)C2(SCC(=O)N2c2ccccc2)c2ccccc21)NCc1ccccc1Cl (centres undefined)	6%	nt	nt	-12%	nt	-6%
COc1cccc(CC(=O)N(CCC2=CCCCC2)c2c(N)n(Cc3ccccc3)c(=O)[nH]c2=O)c1	nt	?	13	2%	3%	-17%
SMILES	TDP1 inh	DT40 TDP1 no CPT	IL-1B inflam inh	HepG2 viability	TDP1 cell CPT	TGFb SMAD3 inh
CCOc1c(Br)cc(/C=C2\N=C(C)OC2=O)cc1Br	nt	?	-1	4%	21µM*	6%
CCc1cccc(-n2c(C)nc3c(cnn3-c3ccc(C)c(C)c3)c2=O)c1	0%	23µM*	nt	-35%	-74%	?
NC(=O)c1cc2ccc(O)cc2oc1=Nc1ccccc1	5%	?	-19	-31%	15µM*	-16%
CCC(C)n1c(SCc2ccc(F)cc2Cl)nc2ccsc2c1=O (centres undefined)	2%	21µM*	nt	-2%	18µM*	1%
CCC(=O)N(CC(=O)Nc1sc(C)c(C)c1C(N)=O)Cc1ccc(F)cc1	-2%	15µM*	8	-4%	21µM*	-19%
O=[N+]([O-])c1cc(-c2cnc3ccccc3n2)ccc1Oc1ccc(Cl)cc1	3%	?	31	-17%	18µM*	0%
OCc1ccccc1O[C@H]1OC(CO)C(O)C(O)C1O (some centres undefined)	7%[56.1 µM]	-6%	nt	nt	-11%	nt
CC[C@]12c3[nH]c4ccc(OC)cc4c3CCN1C(=O)C(CC(=O)NC/C=C(\C)CCC=C(C)C)C[C@@H]2C(=O)N1CCN(C(=O)C2CC2)CC1 (some centres undefined)	0%[56.1 µM]	?	-62*	-16%	?	?
COC(=O)c1cc(NS(=O)(=O)c2ccc(N3CCOCC3)c(NC(C)=O)c2)cc(C(=O)OC)c1	2%	20%	39	13%	33%	6%
N#Cc1ccc(OCC(=O)N(C2CCCCC2)C2CCS(=O)(=O)C2)cc1 (centres undefined)	1%	3%	0	-14%	-6%	-7%
O=C(C1CC1)N1CCc2cc(Br)cc(S(=O)(=O)N3CCCCCC3)c21	5%	21µM*	-1	-26%	?	0%
C/C1=C/CC(C)(C)/C=C/C/C(C)=C/CC1	6%	-21%	nt	nt	-4%	nt
COc1ccc(NC(=O)CC2C(=O)N(c3ccccc3)C(=O)N2Cc2cccnc2)cc1 (centres undefined)	8%	-21%	nt	2%	-8%	-1%
CCN(Cc1ccc(C#CCCO)cc1)CC1CCCN(CCc2cccc(F)c2)C1 (centres undefined)	3%	21µM*	-23	-46%	?	-16%
COc1cc(/C=N/Nc2nc3ccccc3o2)cc(OC)c1O	-5%	-23%	-25	3%	?	-5%
COc1ccc(NC(=O)CCn2c(-c3ccc(F)cc3)cc(C(C)=O)c2C)c(OC)c1	5%	?	nt	-7%	?	?
O=C(Nc1ccc(Cl)c(S(=O)(=O)N2CCOCC2)c1)c1ccccn1	2%	-18%	18	-2%	3%	-5%
